According to PubChem BioAssay:
“And” between values parts separate entries of the source, which are not always exact repeats. Equal values may be shown once. The source made the active and inactive calls. Cut-off read from the data, not from the text of the source, unless noted: active = inhibition above about 80%; inactive = the rest.

Tests used:
[1] = molecular target: NAD(+) hydrolase SARM1 (Homo sapiens) (UniProt Q6SZW1); assay: blocking NAD cleavage by SARM1 SAM-TIR – cell lysate, NAD-Glo luminescence (AID 1508614;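 active = compound whose remaining NAD level is above about 45 nM, limit read from the data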;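 note: higher remaining NAD means stronger inhibition of SARM1 NADase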); settings: SAM-TIR HEK293T lysate NADase, at 1 µM, stronger effect = higher value
NAD(+) hydrolase SARM1 (Homo sapiens), sequence (Q6SZW1 whole entry, looked up, the tested form may be a part): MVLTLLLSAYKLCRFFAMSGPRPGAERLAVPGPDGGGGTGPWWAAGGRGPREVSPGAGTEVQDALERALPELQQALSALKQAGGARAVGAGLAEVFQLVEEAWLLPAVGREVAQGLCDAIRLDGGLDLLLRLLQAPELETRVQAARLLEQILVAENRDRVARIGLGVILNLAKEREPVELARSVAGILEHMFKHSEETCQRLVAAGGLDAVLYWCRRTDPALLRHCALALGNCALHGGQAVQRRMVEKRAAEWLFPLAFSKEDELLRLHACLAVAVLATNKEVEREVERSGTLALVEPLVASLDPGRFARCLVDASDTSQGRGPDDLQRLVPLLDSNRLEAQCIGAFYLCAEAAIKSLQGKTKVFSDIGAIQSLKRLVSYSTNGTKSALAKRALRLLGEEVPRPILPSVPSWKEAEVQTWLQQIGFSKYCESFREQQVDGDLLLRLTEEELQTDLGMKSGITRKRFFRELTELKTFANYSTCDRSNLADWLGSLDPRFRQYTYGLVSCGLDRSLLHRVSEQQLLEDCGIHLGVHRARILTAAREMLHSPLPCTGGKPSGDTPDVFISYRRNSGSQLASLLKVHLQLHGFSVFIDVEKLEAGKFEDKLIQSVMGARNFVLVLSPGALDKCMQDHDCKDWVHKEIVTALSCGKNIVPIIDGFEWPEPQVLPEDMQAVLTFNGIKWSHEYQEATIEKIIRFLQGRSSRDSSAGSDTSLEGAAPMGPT

[2] = molecular target: Mitogen-activated protein kinase 7 (Homo sapiens) (UniProt Q13164); assay: Gal4-ERK5 driven luciferase induction – cell-based, HTS, primary screen (AID 1508626;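 active = luciferase signal above three times the same-plate solvent-only control wells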;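 note: luciferase driven by Gal4-ERK5 fusion binding five Gal4 sites before minimal TATA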); settings: HeLa Gal4-ERK5 transactivation, 18 h, at 5 µM, stronger effect = higher value
Mitogen-activated protein kinase 7 (Homo sapiens), sequence (Q13164 whole entry, looked up, the tested form may be a part): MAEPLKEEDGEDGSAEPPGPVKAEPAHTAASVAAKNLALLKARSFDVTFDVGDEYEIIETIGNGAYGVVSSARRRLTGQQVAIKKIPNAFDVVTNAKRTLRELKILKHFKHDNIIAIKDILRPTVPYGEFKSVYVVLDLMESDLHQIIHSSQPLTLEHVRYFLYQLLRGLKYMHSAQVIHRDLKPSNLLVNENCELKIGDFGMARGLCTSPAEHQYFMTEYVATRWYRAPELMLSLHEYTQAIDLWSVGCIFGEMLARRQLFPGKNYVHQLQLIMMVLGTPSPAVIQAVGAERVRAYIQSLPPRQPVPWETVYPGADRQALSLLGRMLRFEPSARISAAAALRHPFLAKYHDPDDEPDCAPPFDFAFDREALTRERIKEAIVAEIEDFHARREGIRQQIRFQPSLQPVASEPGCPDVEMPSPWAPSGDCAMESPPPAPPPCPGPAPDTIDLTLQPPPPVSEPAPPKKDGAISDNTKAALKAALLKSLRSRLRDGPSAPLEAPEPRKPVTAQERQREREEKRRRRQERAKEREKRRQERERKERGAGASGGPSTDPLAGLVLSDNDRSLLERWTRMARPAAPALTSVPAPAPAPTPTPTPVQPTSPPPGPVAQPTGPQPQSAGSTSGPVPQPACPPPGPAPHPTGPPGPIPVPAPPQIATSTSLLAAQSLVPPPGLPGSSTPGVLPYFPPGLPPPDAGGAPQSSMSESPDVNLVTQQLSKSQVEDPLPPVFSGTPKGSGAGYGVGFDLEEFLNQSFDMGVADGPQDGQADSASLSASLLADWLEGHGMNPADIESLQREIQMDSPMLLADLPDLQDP

[3] = growth inhibition, single agent or in combination, cell-based, chromothripsis tumors, cisplatin or BGB combos (AID 1671449); settings: LFS_MB_P medulloblastoma cells;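 note: cells exposed for 96 hours; 0% = vehicle DMSO and 100% = killing by high DMSO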
[4] = growth inhibition, single agent and combos, cell-based, chromothripsis tumors, cisplatin or BGB combos (AID 1671450); settings: HDN33 neuroblastoma cells, stronger effect = higher value;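 note: cells exposed to compound for four days; 0% = vehicle DMSO and 100% = cell killing by high DMSO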
[5] = growth inhibition, single agents and combos, ICB984, cell-based, cisplatin or BGB combos, synergistic combos for chromothripsis tumors (AID 1671451; call rule not given here;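 note: cells exposed for 96 hours before readout; 0% = vehicle DMSO and 100% = killing by high DMSO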); settings: ICB984 medulloblastoma cells, drug combinations, stronger effect = higher value
[6] = growth inhibition, single agents and combos, LFS_MB_1R, cell-based, cisplatin or BGB combos, synergistic combos for chromothripsis tumors (AID 1671452); settings: LFS_MB_1R medulloblastoma cells, stronger effect = higher value;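 note: cells exposed for 96 hours before readout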
[7] = growth inhibition, single agents and combos, HTB85, cell-based, BGB or cisplatin IC20 combos, synergistic combos for chromothripsis tumors (AID 1671453); settings: HTB85 osteosarcoma cells, drug combinations, stronger effect = higher value;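 note: cells exposed for 96 hours before readout; 0% = vehicle DMSO and 100% = high DMSO killing control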
[8] = growth inhibition, single agents and combos, CRL2098, cell-based, BGB or cisplatin IC20 combos, synergistic combos for chromothripsis tumors (AID 1671454); settings: CRL2098 osteosarcoma cells, drug combinations, stronger effect = higher value;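 note: cells exposed for 96 h before readout; 0% = vehicle DMSO and 100% = killing by high DMSO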
[9] = growth inhibition, single agents and combos, HD-MB03, cell-based, BGB or cisplatin IC20 combos, synergistic combos for chromothripsis tumors (AID 1671455; in the data active = inhibition above about 83%;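 note: 0% = vehicle DMSO and 100% = high DMSO as cytotoxic control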); settings: HD-MB03 medulloblastoma cells, stronger effect = higher value
[10] = growth inhibition, single agents and combos, UWB1.289, cell-based, BGB or cisplatin combos, synergistic combos for chromothripsis tumors (AID 1671456); settings: UWB1.289 ovarian carcinoma cells, stronger effect = higher value;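 note: cells exposed to compound for four days; 0% = vehicle DMSO and 100% = killing by high DMSO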
[11] = growth inhibition, single agents and combos, LFS_MB_2R, cell-based, cisplatin combos, synergistic combos for chromothripsis tumors (AID 1671457); settings: LFS_MB_2R medulloblastoma cells, stronger effect = higher value;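 note: cells exposed to compound for four days before readout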
[12] = growth inhibition, MDA-MB-436, cell-based, BGB or cisplatin combos, synergistic combos for chromothripsis tumors (AID 1671458; call rule not given here;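 note: cells exposed for 96 hours; 0% = vehicle DMSO and 100% = killing by high DMSO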); settings: MDA-MB-436 breast carcinoma growth inhibition, drug combinations, stronger effect = higher value
[13] = UWB1.289_BRCA1 ovarian cancer growth, cell-based, BGB or cisplatin combinations (AID 1671459); settings: UWB1.289 BRCA1 ovarian carcinoma, drug combinations, stronger effect = higher value
[14] = drug combination toxicity in non-malignant astrocytes – cell-based, BGB or cisplatin IC20 combos, cytotoxicity control for chromothriptic childhood tumor combination screen (AID 1671460); settings: Human astrocytes, viability inhibition, drug combinations, at 0.5 µM, stronger effect = higher value;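 note: cells exposed to compounds for 96 hours before viability readout; 0% = vehicle and 100% = killing control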
[15] = BT084 cell growth, single and combined drugs, ICGC_MB145, cisplatin and BGB IC40 combos (AID 1671461); settings: BT084 medulloblastoma cells, drug combinations, stronger effect = higher value;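 note: cells exposed to drugs for 96 hours; 0% = vehicle DMSO and 100% = high DMSO full killing control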
[16] = RCMB18 cell growth, single agent and combined, cisplatin and BGB IC40 combos (AID 1671462); settings: RCMB18 medulloblastoma cells, stronger effect = higher value;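 note: cells exposed to compound for four days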
[17] = CRL1545 cell growth, single agent and combined, cisplatin and BGB IC20 combos (AID 1671464); settings: CRL1545 osteosarcoma cells, stronger effect = higher value;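 note: cells exposed to compound for 96 hours before readout; 0% = vehicle DMSO and 100% = high DMSO killing control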
[18] = galactose survival enhancers in mitochondrial complex I cybrids – cell-based, galactose medium, ATP luminescence, primary screen (AID 1645843;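 active = z-score of at least 1.8 in each of two replicates, scored against plate mean and spread of sample wells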;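 note: positive z means more ATP and so rescue of galactose-driven cybrid death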); settings: complex I mutant cybrid cells, 72 h, stronger effect = higher value
[19] = at 0.5 µM, stronger effect = higher value
[20] = measured here: combination with BGB IC20, at 0.005 µM
[21] = measured here: combination with BGB IC40, at 0.005 µM
[22] = measured here: combination with BGB IC40, at 0.05 µM
[23] = measured here: combination with cisplatin, at 0.5 µM, stronger effect = higher value
[24] = measured here: combination with cisplatin, at 5 µM, stronger effect = higher value
[25] = measured here: with BGB IC20 combination, at 0.5 µM
[26] = measured here: with cisplatin IC20 combination, at 0.5 µM
[27] = measured here: 5 uM single agent, at 5 µM
[28] = measured here: combination with cisplatin, at 0.5 µM
[29] = measured here: combination with cisplatin, at 5 µM
[30] = measured here: with BGB IC20, at 0.5 µM
[31] = measured here: with BGB IC20, at 5 µM

CN(C)c1ccc(C(=C2C=CC(=[N+](C)C)C=C2)c2ccc(N(C)C)cc2)cc1
remaining NAD [1]: 10 nM (inactive)
luciferase signal [2]: 104 AU (inactive)
inhibition [3, 19]: -1.03% (inactive)
inhibition [3, 20]: -15.3%
inhibition [3, 21]: -20.2%
inhibition [3, 22]: -19.9%
inhibition [3, 23]: -17.8%
inhibition [3, 24]: 112%
inhibition ([4]; BGB combo, at 5 µM): 99.3%
inhibition ([4]; at 0.5 µM): 99.6% (active)
inhibition ([4]; cisplatin combo, at 5 µM): 99.6%
inhibition [4, 25]: 99.7%
inhibition [4, 26]: 99.6%
inhibition ([4]; single agent, at 5 µM): 99.7%
inhibition ([5]; BGB IC20 combo, at 0.005 µM): 79.3%
inhibition ([5]; BGB IC40 combo, at 0.005 µM): 87.3%
inhibition ([5]; BGB IC40 combo, at 0.05 µM): 98.5%
inhibition ([5]; at 0.5 µM): -35.3% (inactive)
inhibition ([5]; cisplatin combo, at 0.05 µM): 98.5%
inhibition ([5]; cisplatin combo, at 0.5 µM): -53%
inhibition ([5]; cisplatin combo, at 5 µM): -16%
inhibition [5, 27]: 6.83%
inhibition ([6]; at 0.5 µM): 80.9% (active)
inhibition [6, 22]: -11%
inhibition [6, 28]: 82.3%
inhibition [6, 29]: 104%
inhibition ([7]; at 0.5 µM): 88.8% (active)
inhibition [7, 30]: 84.9%
inhibition [7, 31]: 94%
inhibition ([7]; measured here: with cisplatin IC20, at 0.5 µM): 92.7%
inhibition ([7]; measured here: with cisplatin IC20, at 5 µM): 97.1%
inhibition ([7]; single agent, at 5 µM): 96.8%
inhibition ([8]; at 0.5 µM): 75.8% (inactive)
inhibition ([8]; measured here: combination with BGB at IC20, at 0.5 µM): 79.9%
inhibition ([8]; measured here: combination with cisplatin at IC20, at 0.5 µM): 70.6%
inhibition ([9]; at 0.5 µM): 59.5% (inactive)
inhibition ([9]; measured here: combo with BGB at IC20, at 0.5 µM): 60.7%
inhibition ([9]; measured here: combo with cisplatin at IC20, at 0.5 µM): 47%
inhibition ([10]; at 0.5 µM): 68.6% (inactive)
inhibition ([10]; measured here: inhibition with BGB combination, at 0.05 µM): -11.5%
inhibition ([10]; measured here: inhibition with cisplatin combination, at 0.05 µM): 0.874%
inhibition ([11]; at 0.5 µM): 55.4% (inactive)
inhibition [11, 28]: 59.1%
inhibition [11, 29]: 89.4%
inhibition ([12]; at 0.5 µM): 80.4% (active)
inhibition ([12]; measured here: BGB combination, at 0.5 µM): 73.7%
inhibition ([12]; measured here: BGB combination, at 5 µM): 97.1%
inhibition ([12]; measured here: cisplatin combination, at 0.5 µM): 80.1%
inhibition ([12]; measured here: cisplatin combination, at 5 µM): 98.7%
inhibition ([13]; BGB combination, concentration series, at 5 µM): 105%
inhibition ([13]; at 0.5 µM): 71.7% (inactive)
inhibition ([13]; cisplatin combination, concentration series, at 5 µM): 110%
inhibition [14]: 67.2% (inactive)
inhibition ([14]; measured here: combo with BGB IC20): 65.8%
inhibition ([14]; measured here: combo with cisplatin IC20): 54.6%
inhibition ([15]; at 0.5 µM): 70.2% (inactive)
inhibition ([15]; cisplatin combination, at 0.5 µM): 82.8%
inhibition ([15]; cisplatin combination, at 5 µM): 101%
inhibition ([15]; measured here: BGB IC40 combination 0.05 uM, at 0.05 µM): -10.9%
inhibition ([15]; single agent, at 5 µM): 103%
inhibition ([16]; at 0.5 µM): 64.4% (inactive)
inhibition ([16]; cisplatin combo, at 5 µM): 97.3%
inhibition ([16]; measured here: BGB IC40 combination, at 0.05 µM): 11.2%
inhibition [16, 28]: 59.9%
inhibition ([16]; single agent, at 5 µM): 94.1%
inhibition ([17]; at 0.5 µM): 99.5% (active)
inhibition [17, 25]: 99.4%
inhibition [17, 26]: 99.5%
inhibition ([17]; single agent, at 0.05 µM): 17.4%
inhibition ([17]; single agent, at 5 µM): 99.6%

NC(N)=NC(=O)Cc1c(Cl)cccc1Cl
remaining NAD [1]: 10 nM (inactive)
z-score [18]: -0.06 (inactive) and -0.17 (inactive) and -0.035 (inactive)

CCn1cc(C(=O)O)c(=O)c2cc(F)c(N3CCNC(C)C3)c(F)c21 (configuration not stated)
remaining NAD [1]: 10 nM (inactive)
luciferase signal [2]: 36 AU (inactive)
z-score [18]: 0.475 (inactive) and -0.065 (inactive)
inhibition [3, 19]: -15.3% (inactive) and -10.6% (inactive)
inhibition [3, 20]: -5.89% and -31.7%
inhibition [3, 21]: -27.7% and -17%
inhibition [3, 22]: -32.7% and -10.2%
inhibition [3, 23]: -27.9% and -16%
inhibition [3, 24]: -19.1% and -19.2%
inhibition ([4]; BGB combo, at 5 µM): -42.8% and -11.5%
inhibition ([4]; at 0.5 µM): -39.6% (inactive) and -19.9% (inactive)
inhibition ([4]; cisplatin combo, at 5 µM): -22.1% and -6.52%
inhibition [4, 25]: -33.5% and -33.9%
inhibition [4, 26]: -40.2% and -6.39%
inhibition ([4]; single agent, at 5 µM): -51.7% and -21.7%
inhibition ([5]; BGB IC20 combo, at 0.005 µM): -2.68% and 6.83%
inhibition ([5]; BGB IC40 combo, at 0.005 µM): -5.47% and -12.9%
inhibition ([5]; BGB IC40 combo, at 0.05 µM): -30.9% and -16.1%
inhibition ([5]; at 0.5 µM): -32.8% (inactive) and -22.8% (inactive)
inhibition ([5]; cisplatin combo, at 0.05 µM): -34.5% and -19.4%
inhibition ([5]; cisplatin combo, at 0.5 µM): -41.4% and -25.5%
inhibition ([5]; cisplatin combo, at 5 µM): -38.8% and -8.31%
inhibition [5, 27]: -28.6% and -13.7%
inhibition ([6]; at 0.5 µM): -35.3% (inactive) and -9.61% (inactive)
inhibition [6, 22]: -24.9% and -19.8%
inhibition [6, 28]: -39.3% and -32.8%
inhibition [6, 29]: -53.1% and -17.8%
inhibition ([7]; at 0.5 µM): -42.2% (inactive) and 22% (inactive)
inhibition [7, 30]: -50.9% and 58.5%
inhibition [7, 31]: -41.8% and 56%
